PubChem BioAssay AID2284188 (EPA ToxCast)
Calls of active or inactive are those of the source. Rule for the calls: active = hit-call score of the fitted dose curve at least 0.9, where 1 is the maximum; inactive = score below 0.9.

molecular target: Voltage-dependent L-type calcium channel subunit alpha-1C (Rattus norvegicus) (UniProt P22002); test: ERF_FR_IC_rCACNA1C_Diltiazem: Eurofins (ERF) Calcium Ion Channel Binding (Diltiazem Site) LeadHunter Assay for rat Cav1.2 (L-type)
Experimental: ERF_FR_IC_rCACNA1C_Diltiazem is a biochemical, single-readout assay that uses extracted gene-proteins in a cell-free assay. Measurements were taken 2 hour after chemical dosing in a 96-well plate. See Cav1.2 (L-type) Rat Calcium Ion Channel Binding (Diltiazem Site) Assay, Cerep.ERF_FR_IC_rCACNA1C_Diltiazem is an assay component calculated from the ERF_FR_IC_rCACNA1C_Diltiazem assay. It is designed to measure radioligand binding using a type of binding reporter as detected by scintillation counting with radiometry technology.Data from the assay component ERF_FR_IC_rCACNA1C_Diltiazem was analyzed at the assay endpoint, ERF_FR_IC_rCACNA1C_Diltiazem, in the positive analysis fitting direction relative to DMSO as the negative control and baseline of activity. Using a type of binding reporter, loss-of-signal activity can be used to understand changes in binding as they relate to gene CACNA1C. To generalize the intended target to other relatable targets, this assay endpoint is annotated to the ion channel intended target family, where the subfamily is voltage gated (Calcium).
Rat cells are incubated for 120 minutes at room temprature with [3H]diltiazem (15 nM) as substrate and Papaverine as control inhibitor. Test Sample Requirements: Minimum for 1) Screen: 60 ul of 10 mM stock -OR- 1 mg (pre-weighed) for 10 uM final testing. […]

Sequence of Voltage-dependent L-type calcium channel subunit alpha-1C (Rattus norvegicus) (P22002 whole entry, looked up): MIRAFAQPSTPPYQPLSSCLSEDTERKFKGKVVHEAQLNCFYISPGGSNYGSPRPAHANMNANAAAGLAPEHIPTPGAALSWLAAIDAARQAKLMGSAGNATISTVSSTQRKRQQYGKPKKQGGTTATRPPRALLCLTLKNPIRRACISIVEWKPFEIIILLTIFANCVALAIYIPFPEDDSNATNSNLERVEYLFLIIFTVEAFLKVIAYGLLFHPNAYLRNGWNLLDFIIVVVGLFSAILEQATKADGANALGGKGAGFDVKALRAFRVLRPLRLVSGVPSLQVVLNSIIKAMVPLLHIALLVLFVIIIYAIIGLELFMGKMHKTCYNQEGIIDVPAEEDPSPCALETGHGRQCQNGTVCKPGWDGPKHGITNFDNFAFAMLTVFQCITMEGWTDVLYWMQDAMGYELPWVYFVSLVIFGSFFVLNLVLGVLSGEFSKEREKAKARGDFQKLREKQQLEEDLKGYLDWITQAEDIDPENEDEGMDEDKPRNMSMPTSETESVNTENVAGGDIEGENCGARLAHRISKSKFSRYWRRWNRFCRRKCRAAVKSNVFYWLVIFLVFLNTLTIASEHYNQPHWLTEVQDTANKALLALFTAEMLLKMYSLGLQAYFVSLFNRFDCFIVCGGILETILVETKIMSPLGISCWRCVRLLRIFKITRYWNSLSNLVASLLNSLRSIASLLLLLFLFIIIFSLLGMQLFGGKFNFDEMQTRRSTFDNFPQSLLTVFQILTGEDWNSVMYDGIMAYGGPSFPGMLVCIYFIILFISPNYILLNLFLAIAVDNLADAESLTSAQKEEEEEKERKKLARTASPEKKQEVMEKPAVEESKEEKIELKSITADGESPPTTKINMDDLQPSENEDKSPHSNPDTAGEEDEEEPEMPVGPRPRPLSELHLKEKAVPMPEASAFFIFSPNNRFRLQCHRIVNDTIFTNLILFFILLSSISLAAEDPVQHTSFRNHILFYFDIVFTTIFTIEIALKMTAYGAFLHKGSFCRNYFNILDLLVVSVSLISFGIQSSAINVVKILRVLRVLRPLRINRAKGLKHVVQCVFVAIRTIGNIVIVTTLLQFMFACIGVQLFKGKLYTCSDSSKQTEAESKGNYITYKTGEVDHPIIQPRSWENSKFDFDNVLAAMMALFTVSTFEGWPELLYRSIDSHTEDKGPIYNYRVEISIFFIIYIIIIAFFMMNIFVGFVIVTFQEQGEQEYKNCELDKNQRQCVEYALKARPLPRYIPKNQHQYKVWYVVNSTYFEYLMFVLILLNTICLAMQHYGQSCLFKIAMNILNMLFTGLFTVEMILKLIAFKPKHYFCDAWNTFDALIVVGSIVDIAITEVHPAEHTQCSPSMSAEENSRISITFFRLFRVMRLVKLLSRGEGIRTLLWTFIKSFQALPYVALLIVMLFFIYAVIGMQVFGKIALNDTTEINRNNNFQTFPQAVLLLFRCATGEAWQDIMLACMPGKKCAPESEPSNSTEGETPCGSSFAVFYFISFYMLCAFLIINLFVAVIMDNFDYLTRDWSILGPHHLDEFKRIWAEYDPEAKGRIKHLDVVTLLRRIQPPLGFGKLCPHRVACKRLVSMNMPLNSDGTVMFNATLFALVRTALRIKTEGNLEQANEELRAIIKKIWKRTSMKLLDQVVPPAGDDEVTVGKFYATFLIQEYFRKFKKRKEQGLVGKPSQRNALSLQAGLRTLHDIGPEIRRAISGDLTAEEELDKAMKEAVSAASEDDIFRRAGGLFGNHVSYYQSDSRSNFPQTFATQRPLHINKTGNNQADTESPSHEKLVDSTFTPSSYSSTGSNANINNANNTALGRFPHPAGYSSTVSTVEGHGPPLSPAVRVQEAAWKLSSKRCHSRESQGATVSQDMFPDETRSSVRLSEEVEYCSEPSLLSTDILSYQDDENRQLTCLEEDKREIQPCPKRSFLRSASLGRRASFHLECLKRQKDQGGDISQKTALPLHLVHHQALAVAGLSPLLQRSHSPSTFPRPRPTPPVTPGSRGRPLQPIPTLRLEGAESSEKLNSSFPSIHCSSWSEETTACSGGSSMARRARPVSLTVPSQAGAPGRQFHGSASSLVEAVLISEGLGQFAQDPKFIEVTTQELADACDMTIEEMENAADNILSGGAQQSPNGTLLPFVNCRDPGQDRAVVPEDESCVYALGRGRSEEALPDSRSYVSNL

SMILES	AC50
O=C(/C=C/c1ccc(O)cc1)CC(=O)/C=C/c1ccc(O)cc1	3.46 µM (active)
